PubChem BioAssay (Tox21)
Inconclusive results are not listed. Calls of active or inactive are those of the source. Unless noted, calls come from the whole dose curve; as a rule, active = well fitted curve in the direction sought with a large enough effect in the repeat runs; inconclusive = weak or mixed curves; inactive = no such curve, though single readings can be large; an effect the other way counts as inactive or inconclusive.

Legend:
[1] = target: Estrogen receptor beta (Homo sapiens) (UniProt Q92731); experiment: qHTS assay to identify small molecule agonists of the estrogen receptor beta (ER-beta) signaling pathway (AID 1259377; active = well fitted activation curve with a large enough effect in the signal ratio in the repeat runs, not every such curve was filed as active; the % refers to the signal ratio)
Estrogen receptor beta (Homo sapiens), sequence (Q92731 whole entry, looked up): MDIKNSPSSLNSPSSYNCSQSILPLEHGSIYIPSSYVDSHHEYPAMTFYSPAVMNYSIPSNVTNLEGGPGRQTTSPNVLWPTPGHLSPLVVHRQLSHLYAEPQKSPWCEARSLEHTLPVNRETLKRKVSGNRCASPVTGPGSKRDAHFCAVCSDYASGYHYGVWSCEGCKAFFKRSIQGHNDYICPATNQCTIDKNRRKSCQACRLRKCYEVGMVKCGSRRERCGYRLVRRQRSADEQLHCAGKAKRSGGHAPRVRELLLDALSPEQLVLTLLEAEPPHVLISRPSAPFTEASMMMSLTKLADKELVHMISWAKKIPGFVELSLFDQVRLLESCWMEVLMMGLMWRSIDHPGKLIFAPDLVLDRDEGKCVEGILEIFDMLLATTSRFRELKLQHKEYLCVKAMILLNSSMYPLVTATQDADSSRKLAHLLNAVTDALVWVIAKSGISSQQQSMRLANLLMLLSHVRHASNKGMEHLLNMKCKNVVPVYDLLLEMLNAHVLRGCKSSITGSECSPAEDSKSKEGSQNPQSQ
Method in brief: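 A UAS-controlled beta-lactamase reporter in ER-beta-UAS-bla HEK293T cells reports receptor activation. Compounds act for 16 hr at 37C in 2% charcoal-stripped serum, and a FRET substrate is read by fluorescence after 2 hours.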

[2] = target: Estrogen receptor beta (Homo sapiens) (UniProt Q92731); experiment: qHTS assay to identify small molecule antagonists of the estrogen receptor beta (ER-beta) signaling pathway (AID 1259378; active = well fitted inhibition curve with a large enough effect in the signal ratio in the repeat runs, not every such curve was filed as active; the % refers to the signal ratio)
Method in brief: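 ER-beta-UAS-bla HEK293T (GripTite) cells in 2% charcoal-stripped FBS medium were preincubated 6 hr at 37C, dosed with compound, then stimulated with 1 nM E2 (final) for 16 hr; beta-lactamase reporter read by B/G FRET fluorescence after 2 hr substrate loading.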

[3] = qHTS assay to identify small molecule agonists of the androgen receptor (AR) signaling pathway in the presence of an antagonist - cell viability counter screen (AID 1259379);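 note: MDA-kb2 human breast cancer cells carrying an MMTV luciferase reporter; series mostly up to about 92 µM; nearly all actives have a fitted effect of over 25% in size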
Method in brief: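 Viability counter screen: CellTiter-Fluor fluorescence, measured in the same wells as the luciferase read-out. MDA-kb2 cells, 3,000/well, with nilutamide at 3.0uM final and compounds at 15 concentrations, 16 hr at 37C, 0% CO2.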

[4] = qHTS assay to identify small molecule agonists of the estrogen receptor beta (ER-beta) signaling pathway - cell viability counter screen (AID 1259380); note: nearly all actives have a fitted effect of over 30% in size
Method in brief: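 Luminescence read-out (CellTiter-Glo, 30 min, room temp) taken in the same wells as the beta-lactamase reporter assay; ER-beta-UAS-bla HEK293T cells exposed to DMSO-dissolved compounds for 16 hr at 37C in 2% charcoal-stripped FBS medium.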

[5] = qHTS assay to identify small molecule antagonists of the estrogen receptor beta (ER-beta) signaling pathway - cell viability counter screen (AID 1259382); note: series mostly up to about 92 µM; nearly all actives have a fitted effect of over 55% in size
Method in brief: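 Luminescent ATP read-out (CellTiter-Glo, 30 min, RT) taken in the same wells as the bla reporter assay. HEK293T ER-beta-UAS-bla cells in 2% charcoal-stripped FBS were exposed to compounds with 1nM E2 for 16 hr at 37C.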

[6] = target: Estrogen receptor (Homo sapiens) (UniProt P03372); experiment: qHTS assay to identify small molecule agonists of the estrogen receptor alpha (ER-alpha) signaling pathway in the presence of an antagonist (AID 1259383; calls by dose curve; note: top concentration of the series differs between compounds; nearly all actives have a fitted effect of over 15% in size)
Estrogen receptor (Homo sapiens), sequence (P03372 whole entry, looked up): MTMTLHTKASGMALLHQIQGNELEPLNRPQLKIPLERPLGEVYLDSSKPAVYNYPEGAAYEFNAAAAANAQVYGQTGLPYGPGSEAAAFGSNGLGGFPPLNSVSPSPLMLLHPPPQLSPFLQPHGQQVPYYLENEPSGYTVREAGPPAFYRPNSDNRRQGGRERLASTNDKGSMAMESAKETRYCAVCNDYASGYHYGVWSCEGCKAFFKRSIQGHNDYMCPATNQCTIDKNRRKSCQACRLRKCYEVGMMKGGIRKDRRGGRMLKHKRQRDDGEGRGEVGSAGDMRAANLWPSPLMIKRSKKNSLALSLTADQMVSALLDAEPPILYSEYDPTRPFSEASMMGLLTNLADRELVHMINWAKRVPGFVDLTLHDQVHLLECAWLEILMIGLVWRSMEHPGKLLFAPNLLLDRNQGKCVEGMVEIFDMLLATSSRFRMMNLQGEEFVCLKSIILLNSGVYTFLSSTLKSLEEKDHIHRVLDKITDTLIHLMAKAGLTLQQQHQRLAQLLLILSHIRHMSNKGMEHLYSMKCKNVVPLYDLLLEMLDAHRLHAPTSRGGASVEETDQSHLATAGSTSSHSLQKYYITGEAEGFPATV
Method in brief: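 Luciferase luminescence (ONE-Glo, 30min at room temperature) measured in VM7Luc4E2 cells after 22hr compound exposure at 15 concentrations, with 10.0nM ICI-182,780 final present; cells express endogenous ER-alpha and carry four EREs upstream of luciferase.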

[7] = qHTS assay to identify small molecule agonists or antagonists of the thyroid stimulating hormone receptor (TSHR) signaling pathway - wild type cell line counter screen (AID 1259384; calls by dose curve)
Method in brief: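 Wild-type HEK293 cells were plated 18 h at 37 C/5% CO2, pin-dosed with compound plus Ro20-1724 medium, held 30 min at room temperature, then given cAMP-d2 and anti-cAMP-cryptate; fluorescence was read after 1 h. Fifteen concentrations, triplicate.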

[8] = target: Thyrotropin receptor (Homo sapiens) (UniProt P16473); experiment: qHTS assay to identify small molecule antagonists of the thyroid stimulating hormone receptor (TSHR) signaling pathway (AID 1259385; calls by dose curve; note: nearly all actives have a fitted effect of over 20% in size)
Thyrotropin receptor (Homo sapiens), sequence (P16473 whole entry, looked up): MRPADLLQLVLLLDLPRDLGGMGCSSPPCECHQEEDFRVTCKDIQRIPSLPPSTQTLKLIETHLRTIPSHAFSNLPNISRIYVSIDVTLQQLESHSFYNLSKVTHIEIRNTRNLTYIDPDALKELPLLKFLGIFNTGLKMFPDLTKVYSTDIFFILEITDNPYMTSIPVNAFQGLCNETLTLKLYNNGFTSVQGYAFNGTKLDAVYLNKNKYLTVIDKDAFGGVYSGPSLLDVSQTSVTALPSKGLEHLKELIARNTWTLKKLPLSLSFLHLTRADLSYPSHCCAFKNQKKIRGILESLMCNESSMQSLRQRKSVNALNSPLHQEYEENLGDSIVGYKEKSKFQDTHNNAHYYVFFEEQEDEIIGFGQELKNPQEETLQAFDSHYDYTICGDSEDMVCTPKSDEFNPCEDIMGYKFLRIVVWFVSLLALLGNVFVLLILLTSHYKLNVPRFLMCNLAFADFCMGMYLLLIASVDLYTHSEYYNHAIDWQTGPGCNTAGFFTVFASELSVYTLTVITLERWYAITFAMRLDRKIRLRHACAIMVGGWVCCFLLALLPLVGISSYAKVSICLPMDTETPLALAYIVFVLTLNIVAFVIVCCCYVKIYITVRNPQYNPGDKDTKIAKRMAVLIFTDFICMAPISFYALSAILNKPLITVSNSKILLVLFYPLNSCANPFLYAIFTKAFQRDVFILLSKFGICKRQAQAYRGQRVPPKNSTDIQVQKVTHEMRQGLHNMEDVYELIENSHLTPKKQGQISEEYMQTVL
Method in brief: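 TSHR-HEK293 cells were plated and held 18 h at 37C/5% CO2, then given compound plus Ro20-1724 and stimulated with TSH at 1.5 ng/mL final. After 30 min at room temperature, cAMP was detected with cAMP-d2/anti-cAMP-cryptate (1 h) by fluorescence.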

[9] = qHTS assay to identify small molecule agonists of the estrogen receptor alpha (ER-alpha) signaling pathway in the presence of an antagonist - cell viability counter screen (AID 1259386);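 note: series mostly up to about 92 µM; cells exposed to compounds for 22 h at 37 °C before the viability read; nearly all actives have a fitted effect of over 30% in size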
Method in brief: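 Read-out: CellTiter-Fluor fluorescence after 1hr reagent incubation, measured in the same wells as the luciferase readout. VM7Luc4E2 cells were exposed to 15 compound concentrations with 10.0nM ICI-182,780 for 22hr at 37C.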

[10] = target: Progesterone receptor (Homo sapiens) (UniProt P06401); experiment: qHTS assay to identify small molecule antagonists of the progesterone receptor (PR) signaling pathway (AID 1346795; active = well fitted inhibition curve with a large enough effect in the signal ratio in the repeat runs, not every such curve was filed as active; the % refers to the signal ratio)
Progesterone receptor (Homo sapiens), sequence (P06401 whole entry, looked up): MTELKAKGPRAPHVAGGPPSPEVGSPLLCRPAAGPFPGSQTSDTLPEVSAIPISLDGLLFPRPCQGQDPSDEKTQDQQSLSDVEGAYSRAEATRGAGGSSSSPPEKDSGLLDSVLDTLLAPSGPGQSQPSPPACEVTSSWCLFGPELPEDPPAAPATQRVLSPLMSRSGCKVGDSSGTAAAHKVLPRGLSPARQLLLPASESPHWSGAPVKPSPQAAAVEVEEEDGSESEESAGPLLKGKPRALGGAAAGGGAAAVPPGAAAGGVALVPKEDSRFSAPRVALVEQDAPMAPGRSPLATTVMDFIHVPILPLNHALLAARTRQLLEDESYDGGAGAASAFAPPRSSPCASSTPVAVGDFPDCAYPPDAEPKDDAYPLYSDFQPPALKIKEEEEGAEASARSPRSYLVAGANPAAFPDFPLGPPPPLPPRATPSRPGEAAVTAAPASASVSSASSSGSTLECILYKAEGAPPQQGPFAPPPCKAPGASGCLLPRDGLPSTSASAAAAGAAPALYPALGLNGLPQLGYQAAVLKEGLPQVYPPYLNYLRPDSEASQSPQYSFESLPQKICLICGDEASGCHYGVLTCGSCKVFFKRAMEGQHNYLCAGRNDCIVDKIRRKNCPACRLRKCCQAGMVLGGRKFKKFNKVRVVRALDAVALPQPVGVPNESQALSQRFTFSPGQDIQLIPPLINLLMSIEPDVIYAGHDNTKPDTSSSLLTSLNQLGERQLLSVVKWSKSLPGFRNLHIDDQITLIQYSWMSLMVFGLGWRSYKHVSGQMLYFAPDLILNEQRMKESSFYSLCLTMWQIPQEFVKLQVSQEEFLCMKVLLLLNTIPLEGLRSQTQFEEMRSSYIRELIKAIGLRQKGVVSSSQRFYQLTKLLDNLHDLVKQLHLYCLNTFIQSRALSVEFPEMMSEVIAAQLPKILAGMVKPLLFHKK
Method in brief: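 HEK293T PR-UAS-bla reporter cells in charcoal-stripped serum (2%) received compound after a 6 hr settling period, followed by R5020 agonist at 1 nM final; 16 hr incubation preceded the FRET substrate step and fluorescence measurement.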

[11] = qHTS assay to identify small molecule agonists of the progesterone receptor (PR) signaling pathway - cell viability counter screen (AID 1346799; calls by dose curve; note: nearly all actives have a fitted effect of over 45% in size)
Method in brief: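 Counter screen for cytotoxicity: compound-treated PR-UAS-bla HEK293T cells (16 hr, 37C, 5% CO2) were assayed with CellTiter-Glo, luminescence measured after 30 min at room temperature.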

[12] = qHTS assay to identify small molecule antagonists of the TGF-beta/Smad signaling pathway - cell viability counter screen (AID 1346824); note: nearly all actives have a fitted effect of over 50% in size
Method in brief: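 SBE-bla HEK 293T cells were plated overnight at 37 C, then given compounds in DMSO plus TGF-beta1 (added as 0.25 ng/mL solution) for 5 hr. After the bla read, CellTiter-Glo was added to the same wells and luminescence read after 30 min at room temperature.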

[13] = qHTS assay to identify small molecule agonists of the TGF-beta/Smad signaling pathway - cell viability counter screen (AID 1346829); note: top concentration of the series differs between compounds; nearly all actives have a fitted effect of over 45% in size
Method in brief: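 Cytotoxicity counter screen: CellTiter-Glo luminescence (30 min, room temperature) measured in the SBE-bla HEK 293T reporter wells after 5 hr compound treatment at 37 C and the 2 hr substrate step.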

[14] = qHTS assay to identify small molecule agonists of the TGF-beta/Smad signaling pathway (AID 1346859; active = well fitted activation curve with a large enough effect in the signal ratio in the repeat runs, not every such curve was filed as active; the % refers to the signal ratio; note: series mostly up to about 77 µM)
Method in brief: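 Smad-responsive beta-lactamase reporter cells (HEK 293T) received compounds from DMSO stocks after overnight attachment, were incubated 5 hr, then treated 2 hr with FRET substrate before dual-emission fluorescence measurement (405 nm excitation).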

[15] = target: Thyrotropin-releasing hormone receptor (Homo sapiens) (UniProt P34981); experiment: qHTS assay to identify small molecule antagonists of the thyrotropin-releasing hormone receptor (TRHR) signaling pathway (AID 1346877; active = well fitted inhibition curve with a large enough effect in the repeat runs, not every such curve was filed as active; note: series mostly up to about 51 µM)
Thyrotropin-releasing hormone receptor (Homo sapiens), sequence (P34981 whole entry, looked up): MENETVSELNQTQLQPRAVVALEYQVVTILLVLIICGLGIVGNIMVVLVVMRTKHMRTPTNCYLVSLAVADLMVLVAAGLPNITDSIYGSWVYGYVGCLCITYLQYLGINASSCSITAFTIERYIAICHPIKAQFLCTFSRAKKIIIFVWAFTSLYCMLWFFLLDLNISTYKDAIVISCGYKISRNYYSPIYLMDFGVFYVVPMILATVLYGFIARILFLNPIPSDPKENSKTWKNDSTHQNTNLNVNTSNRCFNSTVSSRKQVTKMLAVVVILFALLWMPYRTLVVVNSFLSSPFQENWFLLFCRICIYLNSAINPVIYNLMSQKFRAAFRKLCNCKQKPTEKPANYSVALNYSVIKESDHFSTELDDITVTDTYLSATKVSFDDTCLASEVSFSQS
Method in brief: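 HEK293/TRHR cells, 18 h, 37 °C; Ca2+ dye 2 h; cpd 5 min RT; TRH 1 nM final; fluorescence read 3 min, 1 s intervals; 15 concs, triplicate.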

[16] = qHTS assay to identify small molecule antagonists of the progesterone receptor (PR) signaling pathway - cell viability counter screen (AID 1346798); note: series mostly up to about 92 µM; nearly all actives have a fitted effect of over 50% in size
Method in brief: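 Same-well multiplex: after 16 hr at 37C with compound and R5020 stimulation, HEK293T cells carrying a UAS-bla reporter received LiveBLAzer substrate (2 hr RT), then CellTiter-Glo (30 min RT) for luminescent viability.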

[17] = target: Thyrotropin-releasing hormone receptor (Homo sapiens) (UniProt P34981); experiment: qHTS assay to identify small molecule agonists of the thyrotropin-releasing hormone receptor (TRHR) signaling pathway (AID 1346891; calls by dose curve;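 note: HEK293 cells expressing TRHR with calcium dye readout; series mostly up to about 58 µM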)
Method in brief: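 Agonist-mode calcium mobilisation screen: TRHR-transfected HEK293 cells cultured overnight (18 h), dye-loaded for 2 h at 37 °C, exposed to compounds, and monitored by fluorescence for 3 min.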

[18] = Human pregnane X receptor (PXR) small molecule agonists, qHTS cell viability counter screen (AID 1346977); note: nearly all actives have a fitted effect of over 50% in size
Method in brief: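 Measures live-cell protease fluorescence (CellTiter-Fluor) in PXR-Luc HepG2 cells treated 24hr with compounds at 37C. Cells had 5hr to attach before pin transfer of DMSO solutions.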

[19] = target: Progesterone receptor (Homo sapiens) (UniProt P06401); experiment: qHTS assay to identify small molecule agonists of the progesterone receptor (PR) signaling pathway (AID 1346784; calls by dose curve; note: nearly all actives have a fitted effect of over 30% in size)
Method in brief: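 Agonist mode, quantitative HTS format in a HEK 293T line expressing a UAS-controlled beta-lactamase reporter; 16 hr compound exposure at 37C in 2% charcoal-stripped FBS, then LiveBLAzer B/G FRET fluorescence.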
% is set by controls: 0 for no effect and ±100 for the full control effect.

CCCCCCCCCCOc1cc2c(=O)c(C(=O)OCC)c[nH]c2cc1OCC
inactive: activation [1] -0.652% [at 8.39 µM] | activity, negative = inhibition [2] 11.6% [at 8.39 µM] | activity change, negative = cytotoxicity [3] 0.727% [at 8.39 µM] | activity change, negative = cytotoxicity [4] 7.19% [at 8.39 µM] | activity change, negative = cytotoxicity [5] 5.47% [at 8.39 µM] | activation [6] 0.417% [at 8.39 µM] | cAMP activity change [7] -4.45% [at 8.39 µM] | activity change, negative = inhibition [8] 0.172% [at 8.39 µM] | activity change, negative = cytotoxicity [9] -3.47% [at 8.39 µM] | activity change, negative = inhibition [10] -0.779% [at 8.39 µM] | activity change, negative = cytotoxicity [11] -5.75% [at 8.39 µM] | viability change, negative = cytotoxic [12] 0.981% [at 6.97 µM] | activity change, negative = cytotoxicity [13] 0.83% [at 6.97 µM] | activation [14] 0.379% [at 6.97 µM] | activity, negative = inhibition [15] 0.403% [at 4.65 µM]

c1ccc(Cc2ccccc2)cc1
inactive: Potency [1] | Potency [2] | Potency [3] | Potency [4] | outcome [5] | outcome [6] | Potency [9] | Potency [10] | Potency [16] | Potency [11] | outcome [12] | outcome [13] | outcome [14] | outcome [15] | Potency [17] | Potency [18]

CCOC(=O)OC(C)OC1=C(C(=O)Nc2ccccn2)N(C)S(=O)(=O)c2ccccc21 (centres undefined)
inactive: Potency [1] | Potency [2] | Potency [3] | Potency [4] | outcome [5] | outcome [6] | outcome [7] | Potency [9] | Potency [19] | Potency [10] | Potency [16] | outcome [12] | outcome [13] | outcome [14] | outcome [15] | Potency [18]

OCCCCCO
inactive: Potency [1] | Potency [2] | Potency [3] | Potency [4] | outcome [5] | outcome [6] | outcome [7] | outcome [8] | Potency [9] | Potency [19] | Potency [10] | Potency [11] | outcome [13] | outcome [14] | outcome [15] | Potency [17]

CCOC(=O)CCC(=O)OCC
inactive: Potency [1] | Potency [2] | Potency [3] | Potency [4] | outcome [5] | outcome [6] | outcome [7] | outcome [8] | Potency [9] | Potency [16] | Potency [11] | outcome [12] | outcome [13] | outcome [14] | Potency [17] | Potency [18]

CCOC(=O)COC(=O)c1ccccc1C(=O)OCC
inactive: Potency [1] | Potency [2] | Potency [3] | Potency [4] | outcome [5] | outcome [6] | outcome [7] | Potency [9] | Potency [19] | Potency [10] | Potency [16] | Potency [11] | outcome [12] | outcome [13] | outcome [15] | Potency [17]

CC(C#N)(CCC(=O)O)N=NC(C)(C#N)CCC(=O)O (centres undefined)
inactive: Potency [1] | Potency [2] | Potency [3] | Potency [4] | outcome [5] | outcome [7] | outcome [8] | Potency [9] | Potency [19] | Potency [10] | Potency [16] | Potency [11] | outcome [13] | outcome [14] | outcome [15] | Potency [17] | Potency [18]

CCCCN(CCC(=O)OCC)C(C)=O
inactive: Potency [1] | Potency [2] | Potency [3] | Potency [4] | outcome [5] | outcome [6] | outcome [7] | outcome [8] | Potency [9] | Potency [10] | Potency [16] | Potency [11] | outcome [13] | outcome [14] | outcome [15] | Potency [17] | Potency [18]
